# Measurements reported in the supplement of paper PMC4709259.
# Counter-ions that a name gives are not always drawn. ± gives the standard deviation.
# Legend:
# Jurkat [1] = assay: mean cell size (FSC-A) relative to DMSO control (fraction of control); higher = larger cells; conditions: 48 h
# Procedure, shortened: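 Jurkat cells seeded at 600 cells/µl were incubated 1 h, then exposed for 48h to the Enzo Screen-Well FDA Approved Drug Library v2.0 at 25µM in 0.9% (v/v) final DMSO. Drugs that cut counts below 20% of controls were diluted 10-fold and retested, down to 25nM. Cell count and mean cell size (forward scatter area) were read on an Accuri C6 flow cytometer, relative to solvent-only controls. Plates held 6-12 controls; values are means of 3 biological replicates.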
# Jurkat [2] = assay: cell count relative to DMSO control (fraction of control); higher = more cells (less growth inhibition); conditions: 48 h
Structure (SMILES),mean cell size (Jurkat [1]),cell count (Jurkat [2])
O=C1NC(=O)C(c2ccccc2)(c2ccccc2)N1 [Phenytoin] (concentration: 25 µM),0.978 ± 0.042,0.74 ± 0.12
CC(C)C(=O)Nc1ccc([N+](=O)[O-])c(C(F)(F)F)c1 [Flutamide] (concentration: 25 µM),0.918 ± 0.033,0.329 ± 0.14
CCCSc1ccc2[nH]c(NC(=O)OC)nc2c1 [Albendazole] (concentration: 2.5 µM),1.32 ± 0.11,0.209 ± 0.012
Cn1c(=O)c2c(ncn2C)n(C)c1=O [Caffeine] (concentration: 25 µM),0.986 ± 0.046,1 ± 0.093
CC(O)(P(=O)(O)O)P(=O)(O)O [Etidronate Disodium] (concentration: 25 µM),1 ± 0.052,0.595 ± 0.17
CCC(=O)OCC(=O)[C@@]1(OC(=O)CC)[C@@H](C)C[C@H]2[C@@H]3CCC4=CC(=O)C=C[C@]4(C)[C@@]3(Cl)[C@@H](O)C[C@@]21C [Beclomethasone Dipropionate] (concentration: 25 µM),0.913 ± 0.049,0.774 ± 0.07
O=C(C1CCCCC1)N1CC(=O)N2CCc3ccccc3C2C1 (stereo not given) [Praziquantel] (concentration: 25 µM),0.996 ± 0.028,0.781 ± 0.048
Cn1ccnc1S [Methimazole] (concentration: 25 µM),0.951 ± 0.011,0.842 ± 0.092
CCN(CC)CCNC(=O)c1cc(Cl)c(N)cc1OC [Metoclopramide·HCl] (concentration: 25 µM),0.951 ± 0.018,0.758 ± 0.16
C/C(=C\C(=O)OCCCCCCCCC(=O)O)C[C@@H]1OC[C@H](C[C@@H]2O[C@H]2[C@@H](C)[C@H](C)O)[C@@H](O)[C@H]1O [Mupirocin] (concentration: 25 µM),0.928 ± 0.065,0.525 ± 0.18
N#Cc1ccc(C(c2ccc(C#N)cc2)n2cncn2)cc1 [Letrozole] (concentration: 25 µM),1.01 ± 0.028,0.798 ± 0.019
CC(=O)Oc1ccccc1C(=O)Nc1ncc([N+](=O)[O-])s1 [Nitazoxanide] (concentration: 2.5 µM),0.9325 ± 0.0054,0.862 ± 0.091
Clc1ccc(CCC(Cn2ccnc2)Sc2c(Cl)cccc2Cl)cc1 (stereo not given) [Butoconazole Nitrate] (concentration: 25 µM),0.953 ± 0.05,0.953 ± 0.094
CCN(CC)C(=S)SSC(=S)N(CC)CC [Disulfiram] (concentration: 25 µM),0.959 ± 0.051,0.559 ± 0.15
COC1=CC(=O)C[C@@H](C)[C@]12Oc1c(Cl)c(OC)cc(OC)c1C2=O [Griseofulvin] (concentration: 2.5 µM),0.975 ± 0.02,0.865 ± 0.099
CCN1CC(CCN2CCOCC2)C(c2ccccc2)(c2ccccc2)C1=O (stereo not given) [Doxapram·HCl] (concentration: 25 µM),0.928 ± 0.013,1.01 ± 0.015
COc1ccc(O)cc1 [Mequinol] (concentration: 25 µM),1.15 ± 0.034,0.863 ± 0.063
COc1cc2nc(N3CCN(C(=O)c4ccco4)CC3)nc(N)c2cc1OC [Prazosin·HCl] (concentration: 2.5 µM),1.03 ± 0.056,0.484 ± 0.18
O=C(O[C@@H]1C[C@@H]2C[C@H]3C[C@H](C1)N2CC3=O)c1c[nH]c2ccccc12 [Dolasetron] (concentration: 25 µM),0.921 ± 0.029,0.29 ± 0.053
C=C[C@H]1CN2CC[C@H]1C[C@H]2[C@H](O)c1ccnc2ccc(OC)cc12 [Quinine·HCl·H2O] (concentration: 25 µM),1.06 ± 0.055,0.637 ± 0.18
CN(C)CCCC1(c2ccc(F)cc2)OCc2cc(C#N)ccc21 (stereo not given) [Citalopram·HBr] (concentration: 25 µM),0.951 ± 0.031,1.15 ± 0.039
c1cnc2cc3c(cc2n1)[C@@H]1CNC[C@H]3C1 [Varenicline Tartrate] (concentration: 25 µM),1.02 ± 0.038,1.01 ± 0.062
O=C1Nc2ccc(Cl)cc2[C@@](C#CC2CC2)(C(F)(F)F)O1 [Efavirenz] (concentration: 25 µM),0.9 ± 0.017,0.628 ± 0.019
NCC[C@H](O)C(=O)N[C@@H]1C[C@H](N)[C@@H](O[C@H]2O[C@H](CN)[C@@H](O)[C@H](O)[C@H]2O)[C@H](O)[C@H]1O[C@H]1O[C@H](CO)[C@@H](O)[C@H](N)[C@H]1O [Amikacin Disulfate] (concentration: 25 µM),0.994 ± 0.028,0.921 ± 0.014
CC/C(=C(\c1ccccc1)c1ccc(OCCN(C)C)cc1)c1ccccc1 [Tamoxifen Citrate] (concentration: 25 µM),0.908 ± 0.015,0.314 ± 0.11
